Data on 30 sequences can be found in PMC9838217, “Structure of SALL4 zinc finger domain reveals link between AT-rich DNA binding and Okihiro syndrome”.

Changes are numbered by the printed parent chain.

Common to all, as to test: HT-SELEX; high values mean tight binding
What all share (settings): protein: recombinant; vector His6-GST; dsDNA, one strand shown

Test [1] deals with T1, SALL4 ZFC4 WT (HT-SELEX) (Mus musculus, UniProt Q8BX22 870-940).
T1 sequence: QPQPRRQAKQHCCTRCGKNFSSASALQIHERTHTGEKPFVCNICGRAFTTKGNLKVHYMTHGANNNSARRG
The procedure, abridged:
(§1)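 DNA from a random library (1.5 µg in the first cycle, 200 ng afterwards) was incubated with purified recombinant mouse SALL4 zinc finger cluster 4, residues 870–940 (1 µg), for 10 min at room temperature in 100 µl buffer: 10 mM Tris–HCl pH 7.5, 50 mM NaCl, poly(dI-dC), DTT. Bound complexes were pulled down on Ni2+ beads, washed and PCR-amplified, and the selection was repeated for up to 6 cycles in triplicate. MiSeq reads were scanned for 6-mers, and binding signal is each canonical k-mer's read fraction as fold change over the initial random library.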

Test [2] addresses T2, SALL4 ZFC4 R900W (HT-SELEX) (Mus musculus, UniProt Q8BX22 870-940, R900W).
T2 sequence: T1 sequence with R31W
Summed up:
as §1

Test [3] deals with T3, SALL4 ZFC4 G921D (HT-SELEX) (Mus musculus, UniProt Q8BX22 870-940, G921D).
T3 sequence: T1 sequence with G52D
Summed up: as §1

CCACCA: the values for the binding signal in test [1], in test [2] and in test [3] were 0.417 ± 0.0318 fold-change vs cycle 0, 0.471 ± 0.033 fold-change vs cycle 0 and 0.582 ± 0.0561 fold-change vs cycle 0, respectively.

On to CACACC, for which the figures for the binding signal in test [1], in test [2] and in test [3] were 0.375 ± 0.0351 fold-change vs cycle 0, 0.468 ± 0.0362 fold-change vs cycle 0 and 0.561 ± 0.0498 fold-change vs cycle 0, respectively.

As to CATCGG, the results for the binding signal in test [1], in test [2] and in test [3] were 0.364 ± 0.0112 fold-change vs cycle 0, 0.442 ± 0.0135 fold-change vs cycle 0 and 0.568 ± 0.0586 fold-change vs cycle 0, respectively.

For ACAAGG, the binding signal in test [1] is 0.796 ± 0.0489 fold-change vs cycle 0; in test [2], 0.976 ± 0.041 fold-change vs cycle 0; in test [3] it was 0.945 ± 0.0282 fold-change vs cycle 0.

Regarding CTGAGC, the binding signal in test [1] was 0.348 ± 0.00959 fold-change vs cycle 0; in test [2], 0.42 ± 0.0161 fold-change vs cycle 0; in test [3], 0.535 ± 0.0354 fold-change vs cycle 0.

Take ACCTCG: the binding signal in test [1] was found to be 0.423 ± 0.0256 fold-change vs cycle 0; in test [2] it was 0.498 ± 0.00774 fold-change vs cycle 0; in test [3], 0.604 ± 0.0431 fold-change vs cycle 0.

TACGCA: the binding signal in test [1] was 0.51 ± 0.0296 fold-change vs cycle 0; in test [2], 0.54 ± 0.0242 fold-change vs cycle 0; in test [3], 0.668 ± 0.0555 fold-change vs cycle 0.

Consider CCAACA, for which the binding signal came to 0.656 ± 0.00995 fold-change vs cycle 0 in test [1], 0.739 ± 0.0191 fold-change vs cycle 0 in test [2] and 0.817 ± 0.0303 fold-change vs cycle 0 in test [3].

Regarding ATAGTA, the values for the binding signal in test [1], in test [2] and in test [3] were 2.1 ± 0.131 fold-change vs cycle 0, 2.08 ± 0.149 fold-change vs cycle 0 and 1.83 ± 0.209 fold-change vs cycle 0, respectively.

Turning to AACCCC, the binding signal in test [1] was 0.459 ± 0.0283 fold-change vs cycle 0; in test [2] it was 0.547 ± 0.00959 fold-change vs cycle 0; in test [3], 0.617 ± 0.0497 fold-change vs cycle 0.

On to AAGCAG, for which the binding signal in test [1] turned out to be 0.683 ± 0.026 fold-change vs cycle 0; in test [2], 0.821 ± 0.0507 fold-change vs cycle 0; in test [3] it was 0.85 ± 0.0183 fold-change vs cycle 0.

Regarding ATGCAT, the figures for the binding signal in test [1], in test [2] and in test [3] were 1.33 ± 0.0832 fold-change vs cycle 0, 1.27 ± 0.0798 fold-change vs cycle 0 and 1.26 ± 0.0876 fold-change vs cycle 0, respectively.

Regarding AAGAGA, the binding signal in test [1] was 1.45 ± 0.0335 fold-change vs cycle 0; in test [2], 1.67 ± 0.0544 fold-change vs cycle 0; in test [3], 1.48 ± 0.103 fold-change vs cycle 0.

In the case of CCACTA, the results for the binding signal in test [1], in test [2] and in test [3] were 0.774 ± 0.0352 fold-change vs cycle 0, 0.855 ± 0.0167 fold-change vs cycle 0 and 0.895 ± 0.0113 fold-change vs cycle 0, respectively.

Regarding ACCTGC, the binding signal was 0.368 ± 0.0272 fold-change vs cycle 0 in test [1], 0.391 ± 0.01 fold-change vs cycle 0 in test [2] and 0.516 ± 0.075 fold-change vs cycle 0 in test [3].

Turning to ACAAAG, the binding signal in test [1] worked out at 1.19 ± 0.0417 fold-change vs cycle 0; in test [2], 1.36 ± 0.0499 fold-change vs cycle 0; in test [3], 1.3 ± 0.0198 fold-change vs cycle 0.

With GATTGC, the binding signal in test [1] is 0.641 ± 0.0324 fold-change vs cycle 0; in test [2], 0.711 ± 0.00883 fold-change vs cycle 0; in test [3] it was 0.817 ± 0.0343 fold-change vs cycle 0.

On to AGGGTG, for which the binding signal in test [1] amounted to 0.486 ± 0.0118 fold-change vs cycle 0; in test [2] it was 0.567 ± 0.0247 fold-change vs cycle 0; in test [3] it was 0.648 ± 0.0341 fold-change vs cycle 0.

On to GTCAAC, for which the binding signal in test [1] came out at 0.711 ± 0.0163 fold-change vs cycle 0; in test [2], 0.867 ± 0.00955 fold-change vs cycle 0; in test [3] it was 0.934 ± 0.0287 fold-change vs cycle 0.

CAGAGA: the results for the binding signal in test [1], in test [2] and in test [3] were 0.765 ± 0.0216 fold-change vs cycle 0, 0.92 ± 0.0161 fold-change vs cycle 0 and 0.951 ± 0.0212 fold-change vs cycle 0, respectively.

As to GTCGAA, the binding signal in test [1] was found to be 0.506 ± 0.0326 fold-change vs cycle 0; in test [2] it was 0.599 ± 0.0193 fold-change vs cycle 0; in test [3] it was 0.7 ± 0.0299 fold-change vs cycle 0.

Take AGTCTA: the results for the binding signal in test [1], in test [2] and in test [3] were 1.25 ± 0.0412 fold-change vs cycle 0, 1.41 ± 0.0887 fold-change vs cycle 0 and 1.37 ± 0.0788 fold-change vs cycle 0, respectively.

Take ATACTC: the binding signal is 1.45 ± 0.0421 fold-change vs cycle 0 in test [1], 1.5 ± 0.0712 fold-change vs cycle 0 in test [2] and 1.44 ± 0.097 fold-change vs cycle 0 in test [3].

TCGGAA: the binding signal in test [1] was 0.681 ± 0.041 fold-change vs cycle 0; in test [2] it was 0.761 ± 0.0268 fold-change vs cycle 0; in test [3], 0.862 ± 0.0635 fold-change vs cycle 0.

Take AAAGTA: the binding signal in test [1] came to 1.92 ± 0.0856 fold-change vs cycle 0; in test [2], 1.98 ± 0.162 fold-change vs cycle 0; in test [3], 1.73 ± 0.169 fold-change vs cycle 0.

As for AGTTAT, the binding signal came to 2.81 ± 0.247 fold-change vs cycle 0 in test [1], 2.13 ± 0.15 fold-change vs cycle 0 in test [2] and 1.89 ± 0.186 fold-change vs cycle 0 in test [3].

Take AATGAG: the figures for the binding signal in test [1], in test [2] and in test [3] were 1.36 ± 0.0386 fold-change vs cycle 0, 1.5 ± 0.047 fold-change vs cycle 0 and 1.41 ± 0.0472 fold-change vs cycle 0, respectively.

As for TTACAA, the binding signal in test [1] turned out to be 2.01 ± 0.0785 fold-change vs cycle 0; in test [2], 2.03 ± 0.0849 fold-change vs cycle 0; in test [3] it was 1.81 ± 0.143 fold-change vs cycle 0.

Regarding CGGATA, the binding signal in test [1] came to 0.674 ± 0.0155 fold-change vs cycle 0; in test [2], 0.747 ± 0.0235 fold-change vs cycle 0; in test [3] it was 0.823 ± 0.043 fold-change vs cycle 0.

As to AGTACC, the binding signal was 0.813 ± 0.0272 fold-change vs cycle 0 in test [1], 0.947 ± 0.0311 fold-change vs cycle 0 in test [2] and 0.981 ± 0.037 fold-change vs cycle 0 in test [3].
